# Bioassay records from PubChem BioAssay.
# This is a sample that favours compounds with a hit; in the whole collection about 6.8% have one here.
# PINK1 modulator: modulators of PINK1 expression | PINK1 immunofluorescence, high-content cytometry, 24 h | Potency, µM (doses to about 76.6 µM), hits mostly activators | actives 0.2% (n = 410,000) | AID 624263; active means well fitted activation curve with a large enough effect; inconclusive means small, poorly fitted or top-dose-only effect; cell line not stated here; further: nearly all actives have a fitted effect of over 65% in size
#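 Stable cell line, 250 cells/well, 12 h attachment; compounds pinned at 5 concentrations, 24 h; CCCP control. Fixed with nuclear dye, primary antibodies 12 h at 10 degrees C, secondary plus cell stain; laser-scanning cytometer read.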
# MCF10A rerep: induces DNA re-replication in MCF 10a normal breast cells | actives 2.9% (n = 350,000) | Potency, µM (doses to about 46.1 µM), actives largely listed as activators | MCF 10A DNA re-replication, Hoechst nuclear intensity, 48 h; further: nearly all actives have a fitted effect of over 50% in size
# KB-3-1 cytotox: kills parental KB-3-1 adenocarcinoma cells; KB-3-1 viability, CellTiter-Glo ATP luminescence, 72 h; Potency, µM (series often up to 46.1 µM), most hits filed as cytotoxic; actives 1.4% (n = 400,000); AID 1347075; further: nearly all actives have a fitted effect of over 60% in size
#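 Screening of KB-3-1 cells (DMEM, 10% FBS, phenol-red free) ran from lowest to highest compound concentration; after 72 h at 37 °C viability was read luminescently and curves fitted.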
# KB-V1 cytotox: KB-V1 MDR subline cytotoxicity; KB-V1 MDR cells viability, CellTiter-Glo, 72 h; Potency, µM (titrated, usually from 46.1 µM), actives largely listed as cytotoxic; actives 3.4% (n = 400,000); further: nearly all actives have a fitted effect of over 60% in size
#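 Compound-treated KB-V1 multidrug-resistant cells, 72 h, 37 degrees C; viability by CellTiter-Glo. Fitted qHTS curves give the values.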
# PTAP TSG101 blk: blocks PTAP/TSG101 interaction to inhibit HIV-1 budding | Potency, µM (series often up to 115 µM), actives largely listed as inhibitors | 340,000 tested, under 10 active | Q99816 | AID 493005 | Fluorescence polarization, FITC-PTAP peptide / Tsg101 binding; active means well fitted inhibition curve with a large enough effect in the main read-out, with a control signal flat, not every such curve was filed as active; inconclusive means small, poorly fitted or top-dose-only effect, or effect the other way, or a change in a side signal; inactive means no such curve, though single readings can be large or run the other way
# Target sequence (Q99816 whole entry, looked up): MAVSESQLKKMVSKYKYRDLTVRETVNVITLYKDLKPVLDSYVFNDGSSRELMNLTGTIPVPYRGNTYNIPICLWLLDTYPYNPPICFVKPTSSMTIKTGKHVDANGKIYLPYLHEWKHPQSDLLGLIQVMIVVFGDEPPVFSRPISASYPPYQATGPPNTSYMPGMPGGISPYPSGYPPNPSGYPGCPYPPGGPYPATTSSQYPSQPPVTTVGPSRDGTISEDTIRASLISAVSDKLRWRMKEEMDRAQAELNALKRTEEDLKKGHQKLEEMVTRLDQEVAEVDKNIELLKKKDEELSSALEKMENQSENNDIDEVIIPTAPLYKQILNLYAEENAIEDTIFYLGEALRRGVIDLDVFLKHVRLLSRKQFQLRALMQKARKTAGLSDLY
#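 FP read-out: FITC-PTAP peptide, 50 nM final, binding Tsg101 binding domain, 10 uM final; 20 min, r.t.; 10 mM HEPES pH 7.5, 0.15 M NaCl, 0.01% Tween 20, 3 mM EDTA, 0.1 mM TCEP.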
# SW480 rerep: inducers of DNA re-replication in SW480 colon cancer cells. Potency, µM (doses to about 46.1 µM), usual class: activators. AID 624297. actives 1.8% (n = 340,000). SW480 DNA re-replication, Hoechst DNA content imaging, 48 h; further: nearly all actives have a fitted effect of over 55% in size
#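 Compounds, transferred as 23 nL by pin tool, were incubated with cells for 48 hr; DNA content per nucleus was then quantified by Hoechst staining and fluorescence plate imaging.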
# Numbers stand for hits; n = inactive; u = inconclusive; x = not tested or not shown. Unless noted, the call rests on the fitted dose curve; in most records, active means well fitted curve in the direction sought with a large enough effect; inconclusive means small, poorly fitted or top-dose-only effect, or another doubt; inactive means no such curve, though single readings can be large; an effect the other way counts as inactive or inconclusive.
SMILES,PINK1 modulator,MCF10A rerep,KB-3-1 cytotox,KB-V1 cytotox,PTAP TSG101 blk,SW480 rerep
Cc1ccc(Oc2ccc(NC(=O)c3ccco3)cc2)cc1,n,n,u,u,n,n
CCOC(=O)c1cnc(-n2nc(C)cc2C)nc1NCc1ccccc1,u,21µM,u,0.92µM,n,u
Cc1cccc(C(C)C)c1NC(=O)C1CN(S(=O)(=O)c2ccccc2)CCN1S(=O)(=O)c1ccccc1 (stereo not given),n,n,n,4.11µM,n,n
Cc1ccc(-c2nnc(Nc3ccc(O)cc3)c3ccccc23)cc1S(=O)(=O)NCc1nc2ccccc2[nH]1,n,x,n,n,x,x
COc1ccc(-n2cc3ccc([N+](=O)[O-])cc3n2)cc1,n,u,5.8µM,u,n,n
O=C(NCc1ccc(Cl)cc1)N1CCN(Cc2ccccc2)CC1,n,n,u,16µM,n,n
COCCN(CC(=O)Nc1cccc(C)c1C)C(=O)c1cc2c(s1)CCC2,n,n,n,7.3µM,n,n
CCOC(=O)c1cc(-c2ccc(F)cc2)n(CCC(=O)NC2CCC(C)CC2)c1C (stereo not given),n,x,u,n,x,x
COc1ccc(CN2CCOc3ccc(CN4CCC(Oc5cccnc5)CC4)cc3C2)cc1C,n,x,x,x,x,x
COc1ccc(-n2c(C)cc(C3=NNC(=NC4CC4)SC3)c2C)cc1,31.6µM,9.2µM,u,u,n,u
CCCCCCCCCCCCCCCCn1cc[n+](CC(C)=O)c1,n,15µM,8.2µM,n,n,n
O=C(NCC1Cc2cccc(-c3ncccn3)c2O1)c1cccc(-c2ccccc2F)c1 (stereo not given),n,x,x,x,x,x
CCOc1ccc(S(=O)(=O)NCC(c2cccs2)S(=O)(=O)c2ccc(C)cc2)cc1 (stereo not given),n,x,x,x,x,x
COc1ccc(C(=O)NC(=S)Nc2cccc(S(=O)(=O)N3CCOCC3)c2)cc1,n,16µM,5.8µM,5.2µM,n,u
CCOC(=O)C1(Cc2ccc(OC)cc2)CCN(C(=O)c2ccc3[nH]ccc3c2)CC1,n,12µM,u,n,n,u
Cc1ccc(Cl)cc1N1CCN(C(=O)COc2cc(=O)n(C)c3ccccc23)CC1,n,x,n,n,x,x
CCOc1ccc(NC(=O)CC2C(=O)N(c3cccc(C)c3)C(=O)N2Cc2cccs2)cc1 (stereo not given),n,x,x,x,x,x
CCOC(=O)N1CCN(S(=O)(=O)c2ccc(F)c(C(=O)Nc3cccc(Cl)c3C)c2)CC1,u,n,n,3.3µM,n,n
Cc1ccc2nc(N3C(=O)C(O)=C(C(=O)c4cc5ccccc5o4)C3c3cccs3)sc2c1 (stereo not given),n,5.8µM,n,n,n,n
Cc1ccc(C)c(S(=O)(=O)N2CCCCC2CCNC(=O)C(=O)NCCc2ccco2)c1 (stereo not given),n,n,n,n,n,n
CC(C)NC(=O)c1cn([C@H]2CC[C@@H](NC(=O)/C=C/c3cccs3)CC2)nn1,n,x,x,x,x,x
CCc1ccc(S(=O)(=O)Nc2cc3c(cc2C)n(C)c(=O)c(=O)n3C)cc1,n,x,n,n,x,x
CCOC(=O)c1ccccc1NC(=O)Cn1c(-c2nonc2N)nc2ccccc21,n,0.461µM,1.03µM,1.46µM,n,0.92µM
CNC(=O)[C@@H]1C[C@@H](NCc2cccc(Oc3ccccc3)c2)CN1C(C)C,n,x,x,x,x,x
O=C1c2cc(Cl)ccc2-c2c(O)cc(Cl)cc21,u,13µM,u,u,n,u
SMILES,PINK1 modulator,MCF10A rerep,KB-3-1 cytotox,KB-V1 cytotox,PTAP TSG101 blk,SW480 rerep
Cc1ccc(-n2nnnc2SCC(=O)N2CCCCC2)cc1,n,n,n,9.2µM,n,n
Cc1cc(NC(=O)CSc2ncc(C(=O)Nc3ccc(F)cc3)c(=O)n2C)no1,n,x,x,x,x,x
CC(=O)c1ccc(-c2ccc(C(=O)Nc3nc(-c4ccccn4)cs3)o2)cc1,u,16µM,u,u,n,u
COc1ccc(CSc2nnnn2Cc2ccccc2)cc1OC,n,u,n,23.1µM,n,n
CCc1ccccc1NC(=O)N1CCN(c2cc(-c3noc(C)n3)ccc2C)CC1,n,x,n,n,x,x
CCOc1ccccc1C(=O)NC(C)c1ccc2c(c1)OCO2 (stereo not given),n,u,u,9.2µM,n,u
Cc1ccc(N2CC(NC(=O)Cc3cccs3)CC2=O)cc1C (stereo not given),n,x,x,x,x,x
CCCCNc1c(-c2ccc(SC(C)CC)cc2)nc2cnccn12 (stereo not given),n,4.6µM,u,n,n,18µM
Cc1ccc(Nc2c(-c3ccccn3)nc3cccc(C)n23)cc1,u,u,5.17µM,6.51µM,n,n
CC(C)(C)C(=O)NCC(c1ccc2c(c1)OCO2)N1CCOCC1 (stereo not given),n,x,x,x,x,x
CSc1ccc(CNCc2c(C(=O)O)c(C)n(Cc3ccc(F)cc3Cl)c2C)cc1,n,x,n,n,x,x
COC(=O)C1=C(C)Nc2c(c(=O)n(C)c(=O)n2C)C1c1ccncc1 (stereo not given),n,n,n,n,n,n
C=CCNC(=O)/C(=C/c1cn(-c2ccccc2)nc1-c1cccc([N+](=O)[O-])c1)NC(=O)c1ccccc1,n,n,n,16µM,n,u
COc1ccccc1-c1cc(C(=O)Nc2cc(OC)c(OC)c(OC)c2)no1,n,x,u,u,x,x
Clc1ccc(Nc2nc(NCCN3CCOCC3)nc(N3CCOCC3)n2)cc1,n,u,u,u,n,9.2µM
COc1ccccc1N1CCN(C(=O)CN(c2ccccc2OC)S(=O)(=O)c2ccccc2)CC1,n,n,n,23µM,n,n
C[C@H](CN1c2ccccc2Sc2cccnc21)N(C)C,x,n,x,x,x,n
O=C1CCc2cc(S(=O)(=O)Nc3ccc4c(c3)CCC4)ccc2N1,x,x,n,n,x,x
CCOc1ccccc1N1CCN(Cc2ccc(OC)c(OC)c2)CC1,n,n,n,16µM,n,n
O=C(COC(=O)c1cccc(S(=O)(=O)N2CCCC2)c1)Nc1ccccc1C(F)(F)F,n,n,n,n,n,4.6µM
O=C(N/C(=C\c1cccs1)C(=O)N1CCCCCC1)c1ccccc1,n,n,n,n,n,n
